From PubChem BioAssay
KAT2A inh – qHTS Assay for Inhibitors of GCN5L2 | Histone acetyltransferase KAT2A (Homo sapiens), Q92830 | GCN5L2 HAT assay, ThioGlo1 CoA-SH fluorescence | Potency, µM (doses to about 58.9 µM), for the others: at the top dose activity change, negative = inhibition, actives largely listed as inhibitors | 390,000 compounds, 0.21% hits | AID 504327, 2011; also: % is scaled to controls: 0 for no effect and ±100 for the full control effect
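Free CoA generated was detected with ThioGlo1 (50uM) fluorescence at Ex340nm/Em540nm, read immediately and after 20 min at room temperature. Enzyme, 20 nM in HEPES pH 7.5 buffer, saw compounds 15 min before adding 75uM H3(1-25) peptide and 70uM acetyl-CoA.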
Pol eta inh-1 – qHTS for Inhibitors of Polymerase Eta | DNA polymerase eta (Homo sapiens), Q9Y253 | Potency, µM (titrated, usually from 114 µM), inactives show top-dose activity change, negative = inhibition, actives largely listed as inhibitors | recombinant Pol eta, fluorescent DNA replication assay | 390,000 compounds, 1.2% hits; also: % is scaled to controls: 0 for no effect and ±100 for the full control effect
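Pol eta (10 nM) was preincubated with compounds for 15 min at room temperature, after which fluorescent replication substrate (50 nM final) was added to start the reaction. Fluorescence was read kinetically at 0 and 10 min.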
POLI inh – qHTS for Inhibitors of Polymerase Iota; Potency, µM (highest dose often 115 µM), without a hit: at the top dose activity, negative = inhibition, most hits filed as inhibitors; 390,000 compounds, 1% hits; AID 588590, 2011; Pol iota fluorescent replication assay, 10 min; DNA polymerase iota (Homo sapiens), Q9UNA4
Target sequence (Q9UNA4 whole entry, looked up): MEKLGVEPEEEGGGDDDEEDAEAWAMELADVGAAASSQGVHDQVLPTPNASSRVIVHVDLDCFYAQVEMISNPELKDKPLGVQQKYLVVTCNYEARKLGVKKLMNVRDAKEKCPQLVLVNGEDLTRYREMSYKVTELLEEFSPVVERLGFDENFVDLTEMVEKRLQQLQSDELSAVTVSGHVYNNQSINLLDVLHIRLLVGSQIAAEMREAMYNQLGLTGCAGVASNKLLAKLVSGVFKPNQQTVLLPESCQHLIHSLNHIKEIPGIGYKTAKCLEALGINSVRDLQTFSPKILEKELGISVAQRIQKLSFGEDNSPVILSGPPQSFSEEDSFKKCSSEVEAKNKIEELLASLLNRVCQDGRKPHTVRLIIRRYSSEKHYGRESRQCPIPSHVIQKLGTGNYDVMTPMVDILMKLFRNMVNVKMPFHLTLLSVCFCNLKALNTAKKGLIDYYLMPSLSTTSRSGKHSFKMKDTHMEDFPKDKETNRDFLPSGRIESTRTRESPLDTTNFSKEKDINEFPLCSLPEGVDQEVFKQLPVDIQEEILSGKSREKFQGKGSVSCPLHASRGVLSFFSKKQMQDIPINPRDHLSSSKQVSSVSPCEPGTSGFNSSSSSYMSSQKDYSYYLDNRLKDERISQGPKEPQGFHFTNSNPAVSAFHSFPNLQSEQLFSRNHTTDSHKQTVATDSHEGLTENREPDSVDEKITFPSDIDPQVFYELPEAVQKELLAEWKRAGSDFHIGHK
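Fluorescent replication assay read twice, at 0 min and 10 min after adding 50 nM (final) substrate. Enzyme (10 nM) and compounds were first incubated 15 min at room temperature; enzyme-free buffer wells were negative controls.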
Pol beta inh – qHTS Assay for Inhibitors of DNA Polymerase Beta; AID 485314, 2010; Pol beta primer extension/strand displacement, fluorescence kinetic; Potency, µM (top dose mostly 114 µM), without a hit: at the top dose activity change, negative = inhibition, hits mostly inhibitors; 340,000 compounds, 1.3% hits; P06746; also: % is scaled to controls: 0 for no effect and ±100 for the full control effect
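Values derive from four-parameter Hill fits of normalized kinetic data: reads at 0 and 10 min following addition of 50 nM substrate to 10 nM Pol beta preincubated 15 min with compound.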
GLS inh – qHTS for Inhibitors of Glutaminase (GLS) | Glutaminase kidney isoform, mitochondrial (Homo sapiens), O94925 | GLS enzymatic activity, qHTS titration | Potency, µM (titrated, usually from 45.5 µM), inactives show at the top dose activity change, negative = inhibition, usual class: inhibitors | 410,000 compounds, 0.21% hits | AID 624170, 2012; also: % is scaled to controls: 0 for no effect and ±100 for the full control effect
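Compounds were pin-transferred onto hKGA, after which L-glutamine (1 mM solution) and a detection mix of glutamate oxidase, HRP and Amplex Red were added. Initial and 30 min RT fluorescence reads were collected.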
Pol kappa inh-1 – qHTS for Inhibitors of Polymerase Kappa; purified Pol kappa, fluorescent DNA synthesis assay, 10 min; AID 588579, 2011; Potency, µM (highest dose often 107 µM), inactives show at the highest dose activity, negative = inhibition, most hits filed as inhibitors; 400,000 compounds, 0.53% hits; also: % is scaled to controls: 0 for no effect and ±100 for the full control effect
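10 nM Pol kappa preincubated 15 min at room temperature with compounds, then reaction started with substrate at 50 nM final. Fluorescence read kinetically at 0 and 10 min; buffer-only wells served as negative control.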
PGK validate – qHTS for inhibitors of Phosphogylcerate Kinase: Hit Validation Screen | 500 compounds, 79% hits | TbPGK coupled GAPDH assay, Kinase-Glo luminescence | shares compounds with Pol kappa inh-1 | Potency, µM (series often up to 57.5 µM), for the others: top-dose activity change, negative = inhibition, usual class: inhibitors | AID 686980, 2013; also: % is scaled to controls: 0 for no effect and ±100 for the full control effect; nearly all actives have a fitted effect of over 65% in size
POLI cherry-pick – qHTS for Inhibitors of Polymerase Iota: Confirmatory Assay for Cherry-picked Compounds; shares compounds with Pol kappa inh-1; 1,500 compounds, 77% hits; Pol iota primer extension, TAMRA/BHQ fluorescence; Potency, µM, most hits filed as inhibitors
Pol kappa inh-2 – qHTS for Inhibitors of Polymerase Kappa: Confirmatory Assay for Cherry-picked Compounds; 920 compounds, 76% hits; purified Pol-kappa, fluorescent strand-displacement substrate; Potency, µM, actives largely listed as inhibitors; AID 720501, 2013; shares compounds with Pol eta inh-1
Pol eta inh-2 – qHTS for Inhibitors of Polymerase Eta: Confirmatory Assay for Cherry-picked Compounds; shares compounds with Pol eta inh-1; Pol eta primer extension, TAMRA/BHQ fluorescence, 10 min; Potency, µM, usual class: inhibitors; 2,600 compounds, 64% hits; AID 720502, 2013
* marks the source's active call; other numbers are inactive results; ? = inconclusive; . = not tested or not shown; [ ] = another dose, or the depositor's remark. Shown are actives, neighbours in structure and some others; about 2.4% of the full set was active somewhere. Calls follow the shape of the dose curve; as a rule, active = well fitted curve in the direction sought with a large enough effect; inconclusive = small, poorly fitted or top-dose-only effect, or another doubt; inactive = no such curve, though single readings can be large; an effect the other way counts as inactive or inconclusive. Potency is read from the fitted curve at half-maximal effect.

SMILES	KAT2A inh	Pol eta inh-1	POLI inh	Pol beta inh	GLS inh	Pol kappa inh-1	POLI cherry-pick	Pol kappa inh-2	Pol eta inh-2	others
Cc1ccc(S(=O)(=O)N2CCCC2)s1	-2%	-8%	-9%	18%	6%	2%	.	.	.
COCCN=c1scc(-c2ccco2)n1/N=C/c1ccc(O)c(O)c1O	20µM*	4.5µM*	2µM*	2.8µM*	0%	0%	11*	.	9.5*
O=C(Nc1ccc(-c2nc3ccccc3[nH]2)cc1)c1ccc(C(F)(F)F)cc1	.	.	.	.	.	.	?	.	.
O=C1NC(=Nc2ccc3ccccc3c2)S/C1=C/c1ccco1	?	35µM*	?	8.9µM*	0%	?	38*	27*	?
COc1ccccc1CN(C)CC(=O)c1c(C)[nH]c2ccccc12	.	.	47%	.	.	7%	.	.	.
COc1ccc(Nc2ncnc3c2cnn3-c2ccc(C)cc2C)cc1	-12%	-16%	7%	1%	-2%	-9%[60.1 µM]	.	.	.
O=S(=O)(c1ccccc1Br)N(Cc1ccccc1)Cc1ccco1	.	.	-12%	.	.	-6%	.	.	.
O=C1C=C(NCCc2cc(Br)c(O)c(Br)c2)C(=O)c2ncccc21	.	3.5µM*	3.2µM*	.	10%	28µM*	17*	24*	27*
C/C(=C\C=C(C#N)C#N)c1cc(C#N)c(N)o1	-5%	?	?	8.9µM*	-2%	?	?	.	43*
CC(C)C[C@@H](NC(=O)[C@H](Cc1ccccc1)NC(=O)c1cnccn1)B(O)O	2%	.	.	.	7%	5%[19.4 µM]	.	.	.
CCc1ccc(S(=O)(=O)/N=C2\C=CC(=O)c3ccccc32)cc1	-6%	.	.	17%	.	.	.	.	.
CCOC(=O)c1sc(NC(=O)C(C)Oc2ccc(OC)cc2)c(C(=O)OCC)c1C (stereo not given)	-7%	-11%	10%	0%	-7%	-2%	.	.	.
CC(OC(=O)/C(C#N)=C/c1ccc(N(C)C)cc1)C(=O)N(C)Cc1ccccc1 (stereo not given)	-6%	50µM*	89µM*	1%	8%	?	27*	.	24*
CCCCN(C)CCCNC(=O)C1CCN(c2nc3ccc(CC)cc3s2)CC1	-1%	-15%	13%	-2%	-2%	-5%	.	.	.
CCOc1ccc2nc(N3CCCC(C(=O)Nc4ccc(OC)cc4)C3)sc2c1 (stereo not given)	-10%	-15%	17%	-3%	-5%	-3%	.	.	.
Cc1cc(/C=C2\SC(=S)NC2=O)c(C)n1C	-3%	28µM*	?	40µM*	0%	79µM*	67*	17*	38*
O=C(N/N=C/c1ccncc1)c1cccc(S(=O)(=O)Nc2ccc(Cl)cc2)c1	-12%	50µM*	28µM*	?	-2%	28µM*	47*	.	67*
O=C(O)c1ccc2c(c1)[C@@H]1C=CC[C@@H]1[C@H](c1ccccn1)N2	.	6.3µM*	3.5µM*	.	2.8µM*	10µM*	.	.	.	PGK validate=16µM*
Cc1cccc(C)c1NC(=O)NCCc1c[nH]c2ccccc12	-10%	-9%	-16%	46%	23%	-15%	.	.	.
CN(CC(=O)O)c1ccc(C=O)cc1	.	.	-16%	.	.	-17%	.	.	.
O=C1c2cc([N+](=O)[O-])cc3cc([N+](=O)[O-])cc(c23)C(=O)N1c1ccccn1	-10%	16µM*	?	?	-3%	?	67*	21*	30*
O=c1[nH]c(=S)c2[nH]cnc2[nH]1	.	.	-19%	.	.	-5%	.	.	.
O=C(Oc1cc(=O)oc2c1c(=O)n1c3c(cccc23)CC1)c1ccc(F)cc1	-13%	-15%	?	?	30%	1%	11*	.	.
O=C(COC(=O)c1ccc(Br)o1)Nc1ncc([N+](=O)[O-])s1	?	3.2µM*	22µM*	.	-13%	79µM*	?	11*	19*
CCOc1ccc2nc(Cl)c(C3CC(c4ccc(OC)cc4)=NN3S(C)(=O)=O)cc2c1 (stereo not given)	-16%	?	?	26%	0%	?	?	75*	76*
SMILES	KAT2A inh	Pol eta inh-1	POLI inh	Pol beta inh	GLS inh	Pol kappa inh-1	POLI cherry-pick	Pol kappa inh-2	Pol eta inh-2	others
Nc1cccc2cccnc12	.	.	?	.	.	-17%	.	.	.
COc1cccc2c1C(=O)c1c(O)c3c(c(O)c1C2=O)CC(O)(C(C)=O)CC3OC1CC(O)C(O)C(C)O1 (stereo not given)	.	25µM*	45µM*	.	19%	?	24*	75*	34*
O=C1NN(c2ccc(Cl)cc2)C(=O)/C1=C\c1ccc(-c2cccc(C(=O)O)c2)o1	-27%	4.5µM*	8.9µM*	10µM*	0%	20µM*	21*	.	17*
O=C(COC(=O)CNC(=O)c1ccc([N+](=O)[O-])o1)Nc1ncc(Cl)cc1Cl	-16%	?	?	.	-2%	-21%	.	.	?
CC(C)OC(=O)c1cccnc1SCC(=O)Nc1ccc(C(F)(F)F)cc1Cl	-5%	-7%	1%	2%	-8%	-9%[60.1 µM]	.	.	.
O=C(NN1C(=O)/C(=C/C=C/c2ccco2)SC1=S)c1ccncc1	-10%	1.4µM*	1.3µM*	?	7.9µM*	3.2µM*	6.7*	3.8*	3.4*	PGK validate=3.3µM*
